Screening data (PubChem)
GDH-TPI inh: GDH-TPI coupled enzyme inhibition counter-screen. GDH-TPI coupled enzyme counterscreen, NADH absorbance. inhibition, % at 4.8 µM. 360,000 compounds, 1.2% hits; in the data active = inhibition above about 30%;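 also: 0% = DMSO wells and 100% = wells lacking the enzyme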
Mtb FBA inh: inhibitors of M. tuberculosis fructose-bisphosphate aldolase; P9WQA3; purified M. tuberculosis FBA, fluorescence read-out; inhibition, % at 1 µM; 360,000 compounds, 2.3% hits; in the data active = inhibition above about 27%;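 also: 0% = vehicle and 100% = reference inhibitor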
Target sequence (P9WQA3 whole entry, looked up): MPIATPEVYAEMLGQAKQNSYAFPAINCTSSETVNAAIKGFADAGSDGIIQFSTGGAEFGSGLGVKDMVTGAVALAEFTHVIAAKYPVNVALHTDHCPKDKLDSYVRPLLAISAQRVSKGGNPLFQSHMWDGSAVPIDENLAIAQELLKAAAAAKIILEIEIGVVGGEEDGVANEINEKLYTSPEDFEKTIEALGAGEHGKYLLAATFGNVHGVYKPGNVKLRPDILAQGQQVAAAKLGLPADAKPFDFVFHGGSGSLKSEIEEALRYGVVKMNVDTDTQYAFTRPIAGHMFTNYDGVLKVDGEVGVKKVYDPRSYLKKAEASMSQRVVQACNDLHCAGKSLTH
Mtb bLac sens: beta-lactam sensitization of Mtb H37Rv; M. tuberculosis H37Rv growth with meropenem, percent inhibition; inhibition, % at 25 µM; 330,000 compounds, 0.27% hits; AID 434955; call rule not given here;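 also: growth measured after seven days incubation then overnight dye step; 0% = bacteria only wells and 100% = bacteria with antibiotic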
Rv3671c inh: Rv3671c (M. tuberculosis) protease inhibition. 320,000 compounds, 0.048% hits. inhibition, % at 5.96 µM. P9WHR9; in the data active = inhibition above about 38%;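 also: extracellular domain of Rv3671c used as enzyme; 0% = enzyme with DMSO and 100% = no enzyme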
SSB-PriA inh: K. pneumoniae PriA-SSBct interaction inhibition | AlphaScreen SSBct-PriA binding, biotinylated peptide | inhibition, % at 33 µM | 430,000 compounds, 0.6% hits; in the data active = inhibition mostly above about 37%, no sharp cut-off; inactive = mostly below about 20%;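 also: plate controls were negative control peptide for no effect and reference peptide for full effect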
Mtb UGM inh: inhibitors of M. tuberculosis UDP-galactopyranose mutase. P9WIQ1. purified UGM, fluorescence polarization probe displacement. inhibition, % at 10 µM. 320,000 compounds, 0.06% hits. AID 504406; in the data active = inhibition above about 10%, passing the limit was not always enough
Target sequence (P9WIQ1 whole entry, looked up): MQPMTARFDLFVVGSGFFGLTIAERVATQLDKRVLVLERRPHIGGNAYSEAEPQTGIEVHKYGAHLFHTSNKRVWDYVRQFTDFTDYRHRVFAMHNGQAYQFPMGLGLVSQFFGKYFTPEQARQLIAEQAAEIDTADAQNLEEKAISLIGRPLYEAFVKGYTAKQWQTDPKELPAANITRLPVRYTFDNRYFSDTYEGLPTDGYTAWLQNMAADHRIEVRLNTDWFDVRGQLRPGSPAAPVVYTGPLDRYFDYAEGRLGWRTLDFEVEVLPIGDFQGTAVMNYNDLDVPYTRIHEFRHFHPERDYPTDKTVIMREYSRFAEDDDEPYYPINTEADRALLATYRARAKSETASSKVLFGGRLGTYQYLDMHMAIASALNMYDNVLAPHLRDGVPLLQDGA
Numbers without * were called inactive; . = not tested or not shown; + = active, no number. This is a sample that favours compounds with a hit; in the whole collection about 3.2% have one here.

SMILES | GDH-TPI inh | Mtb FBA inh | Mtb bLac sens | Rv3671c inh | SSB-PriA inh | Mtb UGM inh
Cc1cccc(NCc2ccc(O)c3ncccc23)c1C | 0.0 | -2.4 | -5.3 | 12.1 | 59.7* | -0.8
CCCCCCC(=O)NN=Cc1ccc(Br)cc1 | . | . | . | . | -0.2 | .
Cn1c2ccccc2c2cc(/C=C(\NC(=O)c3ccccc3)C(=O)O)ccc21 | 35.3* | -3.1 | -5.4 | -3.6 | -7.7 | 4.1
CCN(CC)CCCNC(=O)c1cc2c(Cl)nc3ccccc3c2s1 | 9.3 | 1.6 | 8.7 | -4.5 | -8.0 | -0.6
Cc1c(C2(O)CCCCC2)[nH]c2cnccc12 | 13.0 | 127.2* | -0.6 | -12.4 | 15.7 | 3.9
O=C(COc1ccc2oc(-c3ccco3)cc(=O)c2c1)N1CCCCC1 | 50.6* | 157.1* | -13.2 | 5.3 | -0.3 | 1.1
CCN(CC)c1ccc(/C=N/NC(=O)c2ccoc2C)c(O)c1 | 37.2* | 11.5 | 0.2 | 1.8 | . | 1.9
Cc1cc(OCC(=O)OC(C)(C)C)c2c3c(c(=O)oc2c1)CCC3 | 3.7 | 2.1 | -5.0 | -0.1 | -18.6 | 0.1
Cn1c(C(C#N)=C(O)c2coc3ccccc3c2=O)nc2ccccc21 | . | . | . | . | 6.0 | .
O=c1cc(-c2ccco2)oc2ccc(Cl)cc12 | 11.5 | 20.9 | . | . | -1.4 | .
Nc1nc(N2CCN(c3ccccc3)CC2)ncc1C(=O)NCc1ccccc1 | . | . | . | . | -5.0 | .
COc1ccc2c(C)c(CC(=O)N3C[C@H]4C[C@@H](C3)c3cccc(=O)n3C4)c(=O)oc2c1C | 13.7 | 134.2* | -5.7 | 6.2 | . | -3.1
COCc1cc(=O)n2[nH]cc(-c3ccccc3)c2n1 | 22.8 | 132.6* | . | -1.4 | -9.5 | -1.6
CS(=O)(=O)N1CCC(C(=O)NCc2cncc(-c3cccs3)c2)CC1 | . | . | . | . | 5.0 | .
COc1ccc(Cn2ccnc2SCC(=O)Nc2cccc(NC(C)=O)c2)cc1 | 1.2 | -1.1 | -12.1 | 2.7 | 5.1 | -0.3
N#CC(C#N)=C1C=CC=CN1/C(=C\c1ccco1)C(=O)c1ccc(Cl)cc1 | 44.4* | 4.4 | 1.6 | -39.9 | 3.3 | -1.0
Cc1nc2cc(NC(=O)c3cccc(Oc4ccccn4)c3)ccc2s1 | . | . | . | . | -11.0 | .
O=C(O)CC/C(=C/c1cccc(NC(=O)c2ccccc2Cl)c1)c1nc2ccccc2s1 | 37.0* | 12.3 | . | . | -14.4 | .
CCOc1ccccc1NC(=O)Cn1cccc(-c2nc(-c3ccc(Cl)cc3)no2)c1=O | . | . | . | . | -8.0 | .
O=C(Nc1ccc(F)cc1)C(c1ccccc1)N1CCN(S(=O)(=O)c2ccc3ccccc3c2)CC1 (stereo not given) | 12.4 | 29.8* | 3.3 | -49.0 | -11.4 | 0.1
COc1ccc(S(=O)(=O)N(C)c2nc3ccccc3n3c(CC(C)C)nnc23)cc1 | 11.8 | 56.0* | -7.5 | -7.7 | -6.5 | -0.8
CC(C)(C)c1ccc(-c2nnc3sc(-c4cnccn4)nn23)cc1 | . | . | . | . | 51.0* | .
CCn1c(SCC(=O)Nc2ccc(C)cc2)nc2nc3c(cc2c1=O)COC(C)(C)C3 | 30.6* | 0.9 | 0.2 | 4.5 | -1.9 | -0.5
COc1cccc(Cn2c3ccc(NC(=O)Cc4cc(OC)ccc4OC)cc3c(=O)n2C)c1 | 2.7 | 152.2* | . | . | . | .
COc1ccc(N2CCN(C(=O)c3cc(=O)[nH]c4ccccc34)CC2)cc1 | -1.9 | 1.6 | -13.3 | -3.4 | -2.0 | 0.4
SMILES | GDH-TPI inh | Mtb FBA inh | Mtb bLac sens | Rv3671c inh | SSB-PriA inh | Mtb UGM inh
CC(=O)c1ccc(N2CCN(C(=O)Cc3csc(Nc4ccc(F)cc4)n3)CC2)cc1 | . | . | . | . | -13.0 | .
N=C(N)c1ccc(N=Nc2c(O)ccc3c2[nH]c2ccccc23)cc1 | 0.5 | -7.1 | . | . | 82.2* | .
Cc1noc(CNC(=O)c2cc(C3CC3)on2)n1 | . | . | . | . | -21.0 | .
COc1cccc2cc(-c3csc(NC(=O)c4ccc5c(c4)CCCC5)n3)oc12 | . | . | . | . | -11.0 | .
CCOc1ccc(-n2nc3ccc(NC(=O)c4ccc5c(c4)OCCO5)cc3n2)cc1 | 7.5 | 3.9 | 0.2 | -3.2 | -3.8 | -0.6
COc1cccc(CC(=O)Nc2ccc3c(c2)c(=O)n(C)n3-c2ccc(C(C)(C)C)cc2)c1 | 5.6 | 6.3 | . | . | . | .
O=S(=O)(N/N=C\C=C\c1ccccc1)c1ccc(Cl)cc1 | 58.8* | 0.0 | -14.1 | -3.1 | . | 4.8
C1CCN(c2nc3nonc3nc2NCC2CCOCC2)CC1 | 52.0* | 3.6 | -6.2 | 8.7 | -13.1 | 1.9
c1ccc(OCCCc2nc(-c3cccnc3)no2)cc1 | 8.0 | 1.4 | 2.0 | -2.5 | -18.8 | 0.5
O=C1OC(/C=C/c2ccccc2)=NC/1=C/C=C/c1ccccc1 | 32.0* | 0.5 | 96.2 | -3.9 | 5.9 | 2.2
Cc1ccc(C)c(-c2cc(C(=O)N3CCSCC3)[nH]n2)c1 | . | . | . | . | -23.0 | .
Nc1cccc(-c2nc3ccccc3[nH]2)c1 | 8.8 | 136.1* | -3.0 | -2.0 | -2.3 | -10.6
O=C(NCCNC(=O)NC1CCCCC1)NC1CCCCC1 | . | . | . | . | -3.0 | .
c1ccc(-n2nc3c(ccc4cnnc43)[nH]2)cc1 | 26.9 | 143.7* | -3.9 | -11.1 | -7.1 | -0.9
O=C(Nc1nnc(-c2ccc3c(c2)CCCC3)o1)C1CCN(S(=O)(=O)c2cccs2)CC1 | . | . | . | . | -4.0 | .
O=C(CN1CC(=O)Oc2ccccc21)OCC(=O)c1ccc(Br)cc1 | 5.3 | -5.9 | 4.6 | -2.3 | 85.5* | 0.7
O=C(c1ccc2ccccc2c1)C1CCCN(C(=O)c2cccnc2)C1 (stereo not given) | 2.8 | 7.2 | -0.7 | . | -11.4 | 1.6
COc1cc(C=c2sc3n(c2=O)CCCN=3)ccc1O | . | . | . | . | -13.4 | .
N#Cc1cnn(-c2nc(SCc3ccccc3)nc3sc4c(c23)CCCC4)c1N | 1.8 | 0.2 | 8.9 | -23.1 | -14.0 | 1.6
O=c1c(-c2c(O)cc(O)c3c(=O)cc(-c4ccc(O)cc4)oc23)c(-c2ccc(O)cc2)oc2cc(O)cc(O)c12 | 22.6 | -1.0 | 2.5 | -64.0 | 1.8 | 0.2
O=C(CSc1ccc(F)cc1)NC[C@]1(O)CCOc2ccccc21 | . | . | . | . | -10.0 | .
O=C(O)CCNC(=O)/C(=C\C=C\c1ccccc1)NC(=O)c1ccccc1 | 53.1* | 4.5 | -2.7 | 10.7 | -9.1 | .
CCCCCCCCOc1ccc(C2OC34CCCCC3C(C#N)(C#N)C2(C#N)C(=N)O4)cc1 (stereo not given) | -2.2 | 49.8* | -6.6 | 23.7 | -75.8 | 4.3
CN(C)c1ccc(C2Nc3ccccc3C(=O)N2CCN2CCNC2=O)cc1 (stereo not given) | 7.1 | 4.5 | -8.2 | 4.4 | 7.7 | 2.5
COc1ccc(OC)c(-c2cc(C(=O)NCc3cc(-c4ccco4)n(C)n3)n(C)n2)c1 | . | . | . | . | 12.0 | .
SMILES | GDH-TPI inh | Mtb FBA inh | Mtb bLac sens | Rv3671c inh | SSB-PriA inh | Mtb UGM inh
O=C(CN1C(=O)NC2(CCCCC2)C1=O)Oc1ccc2ccc(=O)oc2c1 | 14.3 | + | -4.7 | -1.8 | -8.6 | 0.1
Cc1cc(=O)oc2c3c(cc(OCC(=O)NCCN4CCOCC4)c12)OC(C)(C)CC3 | 16.7 | 191.3* | -3.1 | 4.1 | 8.4 | 0.8
COc1ccc(-n2nc(N)c(C(N)=O)n2)cc1 | 13.2 | + | -4.7 | -0.5 | -1.6 | 1.8
O=C(Cn1c2ccccc2c(=O)c2ccccc21)NN=Cc1ccc(N2CCCC2)c([N+](=O)[O-])c1 | . | . | . | . | -5.7 | .
N#C/C(=C\c1cn(-c2ccccc2)nc1-c1cccnc1)c1nnc2n1CCCCC2 | 38.8* | 3.2 | 8.0 | 4.0 | -11.3 | 1.7
Cc1c(OC(=O)CNC(=O)OC(C)(C)C)ccc2c3c(c(=O)oc12)CCC3 | 5.3 | 122.0* | -11.6 | -9.8 | -18.4 | 0.5
Cc1ccc(-n2nnc(C(=O)Nc3ccc4c(c3)OCCO4)c2-c2cccnc2)cc1C | . | . | . | . | 25.0 | .
O=C1/C(=C/c2ccccc2)Oc2cc(OC(=O)N3CCOCC3)ccc21 | 30.6 | 2.0 | 3.3 | -1.5 | 2.0 | 1.4
